Measurements as given in ChEMBL document CHEMBL4513216, “Probing the Open Global Health Chemical Diversity Library for Multistage-Active Starting Points for Next-Generation Antimalarials” (ACS Infect Dis, 2020).
Out of some 68,000 compounds screened, about 2,700 (4%) showed an effect of 50% or more. The entries come from a sample that favours strong results as a whole.

Tested on: Plasmodium berghei
Experiment: Screen against P. berghei liver stage (PbLuc), transformed with Luciferase, at 2uM
Type: functional, HepG2
Details: tested at 2 uM

| SMILES | INHIBITION |
| --- | --- |
| Cc1ccc(C(=O)N2C[C@H]3CNC[C@H]3C2)cn1 | -53.62% |
| Cc1cc(NC(=O)CN2CCCC2c2noc(C)n2)n(C)n1 (stereo not drawn) | 50.76% |
| COCC1CCCN(C(=O)c2ccccc2NCc2cccnc2)C1 (stereo not drawn) | 22.39% |
| Cc1c(C)c(C)c2[nH]c(-c3cn(C4CCNCC4)nn3)nc2c1C | 52.66% |
| Cc1cc(C(=O)N2CC[C@@]3(C[C@@H](NS(C)(=O)=O)CCO3)C2)no1 | 19.51% |
| CNC(=O)C(C)CN(C)C(=O)Nc1cc(F)cc(Br)c1 (stereo not drawn) | -0.47% |
| Cc1ccc(-c2noc(CN3CCOC(CN(C)C)C3)n2)cc1F (stereo not drawn) | -19.76% |
| CC(C)CN1CCC2(Cc3ccccc3NC2=O)C1 (stereo not drawn) | -1.69% |
| O=C(COCc1ccccc1)Nc1ccccn1 | 62.51% |
| COc1cc(COCC2CCN(Cc3ccccn3)CC2)cc(OC)c1 | 5.98% |
| CS(=O)(=O)CC1(CNc2ccc(C#N)c(C(F)(F)F)c2)CC1 | 39.25% |
| O=C(CCN1CCCCO1)N1CCC(CO)(CCc2ccccc2)CC1 | 12.56% |
| Cc1ocnc1C(=O)N1CCN(CCOc2ccccc2)CC1 | 41.86% |
| COc1ccc(-c2ccc(C(=O)O)c(F)c2)c(F)c1 | 17.01% |
| Cc1cccc(CN2C[C@@H]3COC[C@]3(CNC(=O)c3ccsc3)C2)n1 | -26.88% |
| COC[C@]1(O)CCN(C(=O)c2ccc(CN(C)C)o2)CC1(C)C | 8.88% |
| COC(=O)CNC(=O)c1sccc1N(C)S(=O)(=O)c1ccc(Cl)cc1 | 3.38% |
| COc1cc2c(cc1C(=O)N1CC(c3ccncc3)C1)CCC2 | 51.96% |
| CNc1nc2c(s1)C(c1ccccc1F)CC(=O)N2 (stereo not drawn) | -37.62% |
| Cn1nccc1C1CCN(CC(=O)NCC2CC2)CC1 | 7.71% |
| COC(=O)C(C)(C)NC(=O)c1cnc(Cc2ccc(F)cc2)s1 | -32.82% |
| CCn1ncc(C(=O)NCc2ccc(C)c(OC)c2)c1C(F)(F)F | 55.52% |
| CCS(=O)(=O)N1CCC(Nc2ccc(C#N)cc2F)CC1 | 1.36% |
| COCCN1C[C@@H]2CC[C@H]1CN(Cc1nc3ccccc3n1C)C2 | 20.14% |
| Cc1ccoc1C(=O)NC1CCN(Cc2cccc3ccccc23)CC1 | 3.48% |
| O=C(N[C@@H]1CCC[C@@H](N2CCCC2)[C@@H]1O)c1cc2ccccc2[nH]1 | 14.49% |
| COCCN1C(=O)[C@]2(CC[C@@H]3CN(C(=O)NC(C)C)C[C@@H]32)N=C1C | 16.91% |
| Cc1cnn(CC2CCCN2C(=O)Cc2n[nH]c3ccccc23)c1 (stereo not drawn) | 3.9% |
